Laboratory results taken from PubChem BioAssay AID1446 (The Scripps Research Institute Molecular Screening Center, 2008).
The campaign covered roughly 220,000 compounds. About 2,400 (1.1%) were called active. Only a selection was taken, and actives are over-represented in it overall. Unmarked numbers belong to inactive results.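 The calls were made as follows: active = inhibition above the campaign mean plus 3 SD over all tested compounds (cut at about 24% in these data); inactive = the rest.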

Experiment: reduced viability of JAK2V617F-dependent Ba/F3 cells, primary screen, JAK2V617F inhibitor project, cell-based, Ba/F3 EpoR-JAK2V617F, luminescence (AID 1446);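 also: cytokine-independent growth of Ba/F3 cells driven by EpoR plus mutant JAK2; 0% = DMSO-treated cells and 100% = JAK inhibitor I control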
Conditions: ATP luminescence, at 5.6 µM, hits give high values

SMILES	inhibition
C=CCSc1nnc(NC(=O)c2ccc(NC(C)=O)cc2)s1	-0.62%
COc1ccc(CN(C)Cc2nc3cc(OC)c(OC)cc3c(=O)[nH]2)c(OC)c1	1.74%
Cc1ccc(Cl)cc1N1CCN(C(=O)c2cccc3c(=O)c(C)c(-c4ccccc4)oc23)CC1	-6.79%
COc1ccc(NC(=S)Nc2ccccc2Cl)cn1	4%
COc1ccccc1N1CCN(Cc2ccc(OC)c3ccccc23)CC1	26.8% (active)
COc1ccc(C(=O)NC(=S)Nc2ccc(N3CCCC3)cc2)cc1OC	-0.26%
Fc1ccc2[nH]c3c(N4CCSCC4)ncnc3c2c1	-5.13%
CCCOc1ccccc1C1CC(=O)Nc2cc3c(cc21)OCO3 (stereo unspecified)	74.4% (active)
CCCC1=Nc2cc(C(=O)NCc3ccco3)ccc2Sc2ccccc21	81.1% (active)
O=C(NC1CCCCC1)c1cc(C2CC2)on1	-4.7%
C/C(=N\NC(N)=S)c1cccnc1	-4.73%
CC(=O)Nc1ccc(S(=O)(=O)Oc2ccc(/C=N/N=C3/NC(=O)C(CC(=O)O)S3)cc2)cc1 (stereo unspecified)	1.79%
Nc1nc(SC23CC4CC(CC(C4)C2)C3)ns1	-4.14%
Cc1ccc(NC(=S)N(Cc2ccco2)C(C)c2cccs2)cc1 (stereo unspecified)	3.37%
CC(=O)Nc1cccc(OCC(=O)/C=C2\N(C)c3ccccc3C2(C)C)c1	37.5% (active)
Cc1ccc(S(=O)(=O)Nc2ccc3ncccc3c2)cc1	32.3% (active)
O=C(CCCn1c(=O)c2sccc2n(CC(=O)NCC2CCCO2)c1=O)NCc1ccco1 (stereo unspecified)	-0.32%
CC1CCN(S(=O)(=O)c2ccc(S(=O)(=O)NCc3cccnc3)cc2)CC1	0.32%
COc1cc(/C=C2/C(=O)ON=C2C)ccc1OCc1cccc(F)c1	67.1% (active)
Cn1ccc(=Nc2ccc(NC(=O)c3ccc(N=c4ccn(C)c5ccc([N+](=O)[O-])cc45)cc3)cc2)cc1	34.4% (active)
C/C(=N\NC(=O)OC(C)(C)C)c1ccc[nH]1	1.03%
CSc1ccc(CN2C(=O)NC3(CCCCCC3)C2=O)cc1	-4.13%
COc1cc(/C=C2/C(=O)ON=C2C)ccc1OCc1ccccc1F	-2.39%
O=C(Nc1cccc([N+](=O)[O-])c1)Nc1ccc(Cl)cn1	-2.62%

SMILES	inhibition
Cc1noc(C)c1COc1cccc(C(=O)Nc2cccnc2)c1	-0.6%
CC(=O)Nc1ccc(C(=O)/C=C/c2ccc[nH]2)cc1	0.42%
NS(=O)(=O)c1ccc(NC(=O)COC(=O)c2ccc(Cl)nc2)cc1	0.7%
O=C(Nc1ccccc1)Nc1ccc(C(F)(F)F)cn1	2.61%
Cc1ccc(S(=O)(=O)NC(=O)N2CCCC(C)(C)C2)cc1	-3.44%
CCCOC(=O)c1[nH]c2c(c1C)C(=O)CC(c1cccs1)C2 (stereo unspecified)	74.3% (active)
CCOC(=O)C1=C(N)N2C(=O)C(C)SC2=C(C(=O)OCC)C1c1cc(OC)c(OC)c(OC)c1 (stereo unspecified)	80.7% (active)
COc1cc2c(cc1O)[C@H](Cc1ccc(Oc3cc(C[C@@H]4NCCc5cc(OC)c(O)cc54)ccc3O)cc1)NCC2	1.92%
C[n+]1ccc(/C=C/c2c[nH]c3ccccc23)cc1	88.5% (active)
Cc1ccc(N(C(=O)Cc2cccs2)C2C=CS(=O)(=O)C2)cc1Cl (stereo unspecified)	3.93%
Cc1ccc(OCC(=O)Nc2ccc(S(=O)(=O)Nc3ccccn3)cc2)cc1	-2.67%
COc1ccccc1C1C2=C(COC2=O)Nc2cc3c(cc21)OCO3 (stereo unspecified)	85.5% (active)
Oc1ccc2ccccc2c1N=Nc1nccs1	98.2% (active)
Cn1cc(/C=C/c2nc3ccccc3c(=O)n2-c2cccc([N+](=O)[O-])c2)c2ccccc21	0.27%
O=C(NC(=O)c1ccccc1N1CCCCC1)Nc1ccc(Br)cc1	0.79%
Cc1ccccc1-c1nc(C#N)c(NCc2ccco2)o1	0.66%
Cc1ccc(N(C(=O)c2ccc(S(=O)(=O)N(C)C)cc2)C2C=CS(=O)(=O)C2)cc1 (stereo unspecified)	-0.1%
COc1cc(OC)cc(C(=O)N[C@H](C(=O)OCC(=O)NC(C)c2ccccc2)C(C)C)c1 (stereo partly specified)	-0.99%
CC1(C)C2CC=C(/C=N/NC(=O)c3ccc(Cl)cc3)C1C2 (stereo unspecified)	-0.76%
COc1ccc(NS(=O)(=O)c2ccc(NC(=O)c3ccc(N(C)S(C)(=O)=O)cc3)cc2)cc1	22.6%
O=[N+]([O-])C(=c1ccc2c(c1)N1C3=C(CCCC3)CC3CCCCC31N=2)[N+](=O)[O-] (stereo unspecified)	-3.46%
CC1(C)CC(N2CCN(C(c3ccccc3)c3ccccc3)CC2)=CC(=[N+]2CCCCC2)C1	98.8% (active)
Oc1ccc(N=Nc2nccs2)c(O)c1	8.36%
O=C(CN1CCCCC1)Nc1ccccc1Cl	1.81%

SMILES	inhibition
OCC1(Cc2ccccc2C(F)(F)F)CCN(Cc2ccncc2)CC1	3.31%
Cc1cc(C)nc(NS(=O)(=O)c2ccc(N/C=C\C(=O)c3cccs3)cc2)n1	2.57%
COc1ccc(CC(=O)NCc2nnc(SCC(=O)Nc3nccs3)n2C)cc1	-0.03%
COc1ccccc1N1CCN(CCCCOc2ccc(F)cc2)CC1	-1.67%
CCOc1ccc(S(=O)(=O)Nc2ccc(S(=O)(=O)Nc3cc(OC)ccc3OC)cc2)cc1	3.6%
N/C(=N\OC(=O)Nc1ccccc1)c1ccno1	4.88%
CCN1/C(=C/C(=S)Nc2ccccc2)Sc2ccccc21	-4.02%
CCOC(=O)c1ccc(NC(=O)Cn2nnc(-c3ccc(C)cc3)n2)cc1	-1.34%
O=C(Nc1ccccc1Cl)/C(Cl)=C(\Cl)S(=O)c1ccccc1 (stereo unspecified)	102% (active)
CN(C)CCCNC(=O)/C=C/c1ccc(OCc2c(F)cccc2Cl)cc1	0.9%
COc1ccc(NS(=O)(=O)c2ccc(N3CCOCC3)c(NC(=O)c3ccccc3Br)c2)cc1	2.5%
O=C(O)CCC(=O)Nc1nc2ccc([N+](=O)[O-])cc2s1	3.19%
COC(=O)CNC(=O)c1ccccc1F	-2.64%
CCC(=O)N1CCCc2ccccc21	-4.91%
C/C(CC(=O)NC(C)(C)C)=N\NC(=O)c1ccco1	-1.54%
C[C@H](NC(=O)c1ccccc1Cl)C(=O)OCCOc1cccc(Cl)c1	-3.18%
O=C(/C=C/c1ccc(OCc2c(F)cccc2Cl)cc1)N1CCOCC1	64.4% (active)
O=C(NCC1CCCO1)c1ccccc1-c1nc(-c2ccccc2Cl)no1 (stereo unspecified)	4.19%
CC(=O)NC(Cc1ccc(F)c(F)c1)C(=O)NC1CCN(c2nnnn2-c2ccccc2)CC1 (stereo unspecified)	1.68%
Cc1ccc(C(=O)NN(CCC#N)C2=NS(=O)(=O)c3ccccc32)cc1	-4.16%
COC(=O)N/N=C/c1cn(CCCOc2ccc(C)cc2)c2ccccc12	-1.96%
N#CC1(C#N)C(C(=O)C23CC4CC(CC(C4)C2)C3)C12CCOCC2 (stereo unspecified)	-2.53%
O=c1[nH]c(CSc2ccccc2)nc2c1oc1ccccc12	-0.61%
COCCn1c(SCC(=O)c2[nH]c(C)c(C(C)=O)c2C)nc2ccccc2c1=O	1.81%

SMILES	inhibition
Cc1nc2ccc(C(=O)O)cc2[nH]1	-7.6%
COc1ccc(C(=O)NN(C)c2nc(-c3ccccc3)cc(C)c2S(C)(=O)=O)cc1	2.15%
Cc1cccc(-[n+]2c(-c3cccc(Br)c3)[nH]c3nc4ccccc4nc32)c1	-1.46%
COc1ccc(-c2cc(C(F)(F)F)nc(SCC(=O)Nc3ccc4c(c3)OCO4)n2)cc1OC	2.59%
CCOc1ccc(-n2c(O)c(/C=N/Nc3nnc(C)c(=O)[nH]3)c3ccccc3c2=O)cc1	-1.02%
CCN(CC)C(=O)Oc1ccc(Br)cc1C(=O)Nc1ccc(F)c(Cl)c1	-0.45%
Cn1nc(C(F)(F)F)cc1-c1ccc(/C=C(\C#N)C(=O)c2cccc(C(F)(F)F)c2)s1	-2.61%
Nc1ccc2nn(-c3ccc(Cl)cc3)nc2c1	-0.91%
CC(C)(C)c1ccc(Oc2ccc(N)cc2)cc1	33.3% (active)
CC(=O)NCCc1nc2cc(NC(=O)c3ccccc3)ccc2n1C	3.36%
CCNc1nc(-c2cc3ccccc3o2)cs1	-1.02%
COc1ccc(N2CCN(Cc3cc(=O)oc4ccc5ccccc5c34)CC2)cc1	0.19%
C[C@@H]1C[C@@H]2O[C@H]2/C=C\C=C\C(=O)Cc2c(Cl)c(O)cc(O)c2C(=O)O1	96.8% (active)
Cc1ccc(NC(=O)Nc2ccccc2)c(Br)c1	1.27%
CCCCC1S/C(=N/N=C/c2cccs2)NC1=O (stereo unspecified)	1.12%
CCN(CC)c1ccc(/C=N/Nc2nc(C)cc(C)n2)c(O)c1	2.26%
Fc1ccc(COc2ccc(-c3nnco3)cc2)cc1	-2.6%
COc1ccc(C(=O)CN(C(=O)c2ccc(Cl)cc2)N2C(=O)c3ccccc3C2=O)cc1	0%
C/C(CC(C)C)=N\Oc1nc(C)cc(C)n1	-2.21%
c1ccc2c(c1)CSc1sccc1C2=C1CCNCC1	45.9% (active)
Cn1c(CCN2CCCCCC2)nc2cc(NC(=O)Nc3ccccc3)ccc21	77.4% (active)
COc1cc(OC)c(OC)cc1/C=N/Nc1ncnc2c1[nH]c1ccc(C)cc12	-4.25%
C/C(=N\NC(=O)c1cccc(N2CCCC2=O)c1)c1ccc(N)cc1	0.87%
S=c1[nH]c2ccccc2c2ccccc12	-1.73%
